NCOA2 inhibitor = inhibition of GAL4-SRC2 driven luciferase reporter, primary screen, SRC2 inhibitor project, cell-based, luminescence. Nuclear receptor coactivator 2 (Homo sapiens), Q15596. HEK293 GAL4-SRC2 luciferase reporter. inhibition, % at 9 µM. 370,000 compounds, 0.17% hits;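 active means inhibition above the mean inhibition of all tested compounds plus 3 SD, set per campaign, cut at about 52% in these data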
Gli-Sufu block = Gli-Sufu pathway antagonists, primary screen, luciferase luminescence, Sufu-KO-LIGHT cells, uHTS; Sufu-KO-LIGHT fibroblasts, Gli luciferase reporter luminescence; inhibition, % at 5 µM; 340,000 compounds, 0.74% hits;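 active means inhibition above about 55%, limit read from the data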
NCOA1 inh = SRC1 coactivator transcriptional activity inhibitors, primary screen, cell-based, luminescence; inhibition, % at 3.6 µM; 360,000 compounds, 0.12% hits; AID 588354, 2011; Nuclear receptor coactivator 1 (Homo sapiens), Q15788; HEK293 GAL4-SRC1 luciferase reporter;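 active means inhibition above the campaign mean plus 3 SD, with each screening campaign given its own cutoff, cut at about 60% in these data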
NCOA3 inh = SRC3 coactivator transcriptional activity inhibitors, primary screen, cell-based, luminescence. Nuclear receptor coactivator 3 (Homo sapiens), Q9Y6Q9. 360,000 compounds, 0.17% hits. inhibition, % at 3.6 µM. AID 588352, 2011. HEK293 GAL4-SRC3 luciferase reporter;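 active means inhibition above a per-campaign cutoff, the mean of all compounds plus 3 SD, cut at about 60% in these data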;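 further: higher means less SRC3-driven luciferase light from the GAL4 reporter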
COUP-TFII inh = NR2F2 transcriptional activity inhibitors, primary screen, cell-based, luciferase reporter, HEK293T, luminescence. 370,000 compounds, 0.7% hits. HEK293T NGFI-A luciferase reporter. inhibition, % at 8.6 µM. COUP transcription factor 2 (Homo sapiens), P24468. AID 686940, 2013;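 active means inhibition above a per-plate cutoff, mean inhibition of test wells between control levels plus 3 SD, cut at about 38% in these data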;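 further: cells cotransfected with COUP-TFII expression vector driving the NGFI-A reporter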
Target sequence (P24468 whole entry, looked up): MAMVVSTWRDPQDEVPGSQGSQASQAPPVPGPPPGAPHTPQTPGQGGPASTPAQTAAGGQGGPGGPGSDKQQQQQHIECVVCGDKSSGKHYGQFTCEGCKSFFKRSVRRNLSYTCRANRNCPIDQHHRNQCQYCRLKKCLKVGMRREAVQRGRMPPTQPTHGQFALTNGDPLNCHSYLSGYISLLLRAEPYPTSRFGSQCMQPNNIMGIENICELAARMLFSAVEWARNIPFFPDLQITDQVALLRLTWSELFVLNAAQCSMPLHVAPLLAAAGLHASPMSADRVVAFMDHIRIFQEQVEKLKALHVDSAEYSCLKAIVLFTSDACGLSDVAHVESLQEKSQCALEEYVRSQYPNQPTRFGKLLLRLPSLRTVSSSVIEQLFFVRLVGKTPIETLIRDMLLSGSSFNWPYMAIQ
NR5A2 inv ag = LRH-1 (NR5A2) inverse agonists, primary screen, cell-based, luminescence, HEK293T, StAR-luciferase reporter. Nuclear receptor subfamily 5 group A member 2 (Homo sapiens), O00482. LRH-1 transfected, 24 h. inhibition, % at 3.6 µM. 360,000 compounds, 0.13% hits. AID 602396, 2012;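 active means inhibition above the mean inhibition of all tested compounds plus 3 SD, cut at about 73% in these data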
Gli-Sufu confirm = Gli-SUFU pathway antagonists, confirmation, single concentration, luciferase luminescence, Sufu-KO-LIGHT cells; shares compounds with Gli-Sufu block; Gli luciferase reporter; inhibition, % at 5 µM; 2,500 compounds, 40% hits; AID 602428, 2012;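 active means mean inhibition at 5 µM reaching about 45%, limit read from the data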
Gli cytotox = cytotoxicity in Sufu-KO-LIGHT cells, confirmation, cytotoxicity control for Gli-SUFU antagonist project, cell-based, ATP luminescence, single concentration; shares compounds with Gli-Sufu block; 2,500 compounds, 32% hits; AID 651994, 2013; cytotoxicity, % at 5 µM;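 active means mean cytotoxicity at 5 µM above about 25%, limit read from the data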;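 further: cells exposed to compound overnight for roughly 16 to 18 hours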
Wnt3a cs = Wnt3a reporter signal inhibition, confirmation, counter-screen for Gli-SUFU antagonist project, Wnt-LIGHT cells, luminescence, single concentration; shares compounds with Gli-Sufu block; Wnt3a-driven luciferase reporter; inhibition, % at 6.25 µM; 2,500 compounds, 20% hits;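 active means mean inhibition above about 25%, limit read from the data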
Hits are given with their value; i = inactive; nt = not tested or not shown. A selection: hits, their analogues and other compounds. The true share with any hit is near 1.3%.

SMILES | NCOA2 inhibitor | Gli-Sufu block | NCOA1 inh | NCOA3 inh | COUP-TFII inh | NR5A2 inv ag | Gli-Sufu confirm | Gli cytotox | Wnt3a cs
O=C(NC(NNc1ccc([N+](=O)[O-])cc1)(C(F)(F)F)C(F)(F)F)c1ccccc1Cl | i | i | i | i | i | i | nt | nt | nt
C/C(=N\O)C(C)(C)Nc1ccccc1F | i | 95.8 | i | i | i | i | i | i | i
COC(=O)[C@H](C(C)C)N1CCc2nnn(Cc3ccc(C)cc3)c2-c2cc(F)ccc2S1(=O)=O | i | nt | nt | nt | i | nt | nt | nt | nt
CN(CC(=O)Nc1ccncc1)S(=O)(=O)c1ccc(Br)cc1 | i | i | i | i | i | i | nt | nt | nt
COc1ccc(NC(=O)Nc2cc(C)nn2-c2ccccc2)cc1 | i | nt | nt | nt | i | nt | nt | nt | nt
CC(=O)NNc1ncnc2c1cnn2-c1ccccc1 | i | 57 | i | i | i | i | i | 31 | i
Cc1cccc(OCc2n(CC(=O)OC3CC(C)CCC3C(C)C)c3ccccc3[n+]2C)c1 (stereo unspecified) | nt | i | i | i | nt | i | nt | nt | nt
CCCC(=O)N1CCN(S(=O)(=O)c2cc(Cl)ccc2OC)CC1 | i | 55.1 | i | i | i | i | i | i | i
Cc1cc(C)n(C(C)CC(=O)Nc2ccc(-c3ccno3)cc2)n1 (stereo unspecified) | i | 55.9 | i | i | i | i | i | i | i
COC(=O)[C@]12C[C@H](CC(=O)N3CCCC3)C(=O)N(Cc3ccc(Cl)cc3Cl)C1=C[C@H](COCc1ccccc1)O[C@@H]2C | i | nt | nt | nt | i | nt | nt | nt | nt
COc1ccccc1CN(C(=O)Cc1cccs1)C(C(=O)NC1CCCC1)c1ccncc1 (stereo unspecified) | i | 55.5 | i | i | i | i | i | 26.9 | i
O=[N+]([O-])c1nn(-c2ccc3c(c2)OCCO3)n(O)c1=Nc1ccc(Cl)cc1 | i | 57.2 | i | i | i | i | 59.5 | i | 43.7
CC(C)C(C)(C#N)NC(=O)CSc1nnc(-c2ccncc2)n1Cc1ccccc1 (stereo unspecified) | i | 95.0 | i | i | i | i | i | i | i
O=C(c1ccccc1)N1CC[C@H]2[C@H](CCCN2Cc2ccccc2)C1 | i | nt | nt | nt | i | nt | nt | nt | nt
O=C(Cn1c(=O)oc2ccccc21)Nc1ccc(S(=O)(=O)N2CCCCC2)cc1 | i | i | i | i | i | i | i | i | i
Cc1ccc(NC2=C(N3CCCCC3)C(=O)c3ccccc3C2=O)cc1 | i | i | i | i | i | i | nt | nt | nt
Cc1ccc(CNC(=O)c2ccc3c(=O)c(O)c(-c4ccc(C)cc4)[nH]c3c2)cc1 | i | 65.8 | i | i | i | i | 63.0 | i | 70.1
Cc1ccc(-c2nc3sc4c(N)ncnc4c3c3c2CCCC3)cc1 | i | i | i | i | i | i | i | i | 25
C/C(CC(=O)NCc1ccccc1)=N\NC(=O)c1cnccn1 | i | i | i | i | i | i | i | i | i
CCOc1ccc(/C=N/n2c(-c3n[nH]c4c3CCC4)n[nH]c2=S)cc1 | i | nt | nt | nt | i | nt | nt | nt | nt
Cn1cnnc1SCc1ccc(C(=O)N=Nc2c(O)n(Cc3ccc(Cl)cc3)c3ccccc23)cc1 | i | i | i | i | i | i | i | i | i
O=C(CSc1ncccc1-c1nc2ccccc2[nH]1)NCc1ccco1 | i | 58 | i | i | i | i | i | 27 | i
CNc1ccccc(-c2ccc3ccccc3n2)c1=O | i | i | i | i | i | i | i | i | i
CN1CCCN(C(=O)C2CCC(C(=O)N3CCCN(C)CC3)CC2)CC1 (stereo unspecified) | i | i | i | i | i | i | i | i | i
O=C(CSc1ccc2nnc(-c3cccnc3)n2n1)NCc1ccco1 | i | 82 | i | i | i | i | i | i | i
SMILES | NCOA2 inhibitor | Gli-Sufu block | NCOA1 inh | NCOA3 inh | COUP-TFII inh | NR5A2 inv ag | Gli-Sufu confirm | Gli cytotox | Wnt3a cs
COc1cc(NC(=O)CSc2ncnc3c2cnn3Cc2ccccc2)cc(OC)c1 | i | i | i | i | i | i | nt | nt | nt
CC(=O)Nc1cccc(C(C)C2=CCCCC2)c1 (stereo unspecified) | i | nt | nt | nt | i | nt | nt | nt | nt
Cc1cc2nc(-c3cccnc3SCC(=O)NCc3ccco3)[nH]c2cc1C | i | i | i | i | i | i | nt | nt | nt
Cc1ccc(-n2c(-c3ccccc3)c[n+]3c2CCC3)cc1 | i | 82 | i | i | i | i | 84 | i | 40
C/C(=N\NC(=O)C(c1ccccc1)c1ccccc1)c1ccccn1 | i | 88.7 | i | i | i | i | 55.9 | 30.6 | 37.1
O=S(=O)(NCc1ccccc1)c1ccc(-c2cnc(C3CC3)o2)cc1 | i | i | i | i | i | i | nt | nt | nt
COc1cc(C=Nn2c(-c3ccc(F)cc3)n[nH]c2=S)ccc1OCc1ccccc1 | i | nt | nt | nt | i | nt | nt | nt | nt
CC(C)NS(=O)(=O)c1ccc(OCC(=O)N2CCN(c3ccccc3)CC2)cc1 | i | i | i | i | i | i | nt | nt | nt
CCC(/C=C1\Sc2ccc(OC)cc2N1CCO)=C\c1sc2ccc(OC)cc2[n+]1CCO | i | i | i | i | i | i | nt | nt | nt
CCC(/C=C1\Sc2ccc(OC)cc2N1CC)=C\c1sc2ccc(OC)cc2[n+]1CCCS(=O)(=O)[O-] | i | 70.3 | i | i | i | i | 81.7 | 40.3 | i
CCN(CC)S(=O)(=O)c1ccc(N/N=C/c2ccc(O)cc2O)nc1 | i | 58 | i | 68 | i | i | 70 | 26 | 79
CCOc1cc(C(=S)N2CCOCC2)ccc1OS(=O)(=O)c1ccc(OC)cc1 | i | i | i | i | i | i | nt | nt | nt
Cc1ccc(NC(=O)Cn2nc(-c3ccccc3Cl)ccc2=O)c(Br)c1 | i | 57 | i | i | i | i | i | i | i
COC(=O)c1cc(C(c2ccccc2O)C2CCCO2)n2cccc(C(C)(C)C)c12 (stereo unspecified) | i | nt | nt | nt | i | nt | nt | nt | nt
Cc1ccc(N2CC(O)(c3cccs3)[N+]3=C2CCCC3)cc1 (stereo unspecified) | i | i | i | i | i | i | nt | nt | nt
O=C(Nc1ccc2ccccc2c1)NC1CCCCN(Cc2cccc(Cl)c2)C1=O (stereo unspecified) | i | nt | nt | nt | i | nt | nt | nt | nt
O=C(Nc1ccccc1)C1=C[C@H](C2CCCCC2)C[C@H](OCCCCO)O1 | i | 62 | i | i | i | i | 82 | i | i

Source: PubChem BioAssay (several laboratories)
